Hits are enriched below; roughly 28% of the tested compounds scored in any of these assays.
D1 allo mod: allosteric modulators of human D1 dopamine receptor; HEK293 D1, CRE-luciferase, dopamine EC30 potentiation; actives deviate in either direction; B-score at 10 µM; hit rate 5.9% among 58,000; AID 641;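 active = luminescence count or its row- and column-corrected plate score outside the 99.7% band of the plate's sample wells, on either side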
CYP2C9 inh: inhibitors of human CYP2C9 | CYP2C9 Supersomes, luciferin-H conversion, luminescence | hit rate 20% among 96,000 | P11712 | inhibition, % at 5 µM;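 active = blocking of liver enzyme CYP2C9 beyond about 50% at 5 µM, limit read from the data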
CYP2C19 inh: inhibitors of human CYP2C19; inhibition, % at 5 µM; P33261; hit rate 21% among 96,000; CYP2C19 Supersomes, luciferin-H EGE luminescence, 30 min;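 active = CYP2C19 inhibition above a set limit at 5 µM in the primary screen, cut at about 50% in these data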
Target sequence (P33261 whole entry, looked up): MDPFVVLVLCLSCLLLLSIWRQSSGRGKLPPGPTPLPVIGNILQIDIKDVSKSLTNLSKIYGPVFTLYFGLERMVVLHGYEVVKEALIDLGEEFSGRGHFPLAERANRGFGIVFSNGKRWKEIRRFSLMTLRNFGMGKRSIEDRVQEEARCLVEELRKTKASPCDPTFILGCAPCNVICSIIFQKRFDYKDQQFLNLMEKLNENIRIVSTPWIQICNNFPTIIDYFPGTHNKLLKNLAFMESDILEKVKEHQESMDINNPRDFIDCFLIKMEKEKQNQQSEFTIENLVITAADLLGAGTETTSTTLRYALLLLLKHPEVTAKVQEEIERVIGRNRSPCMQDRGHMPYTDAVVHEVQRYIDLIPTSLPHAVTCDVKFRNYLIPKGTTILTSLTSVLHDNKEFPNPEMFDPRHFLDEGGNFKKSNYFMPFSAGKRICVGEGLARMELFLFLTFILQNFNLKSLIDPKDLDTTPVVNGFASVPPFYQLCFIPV
hDAT+cocaine: modulates human dopamine transporter uptake under cocaine. hit rate 1.3% among 110,000. LLC-PK1 hDAT cells, [14C]-dopamine uptake with cocaine IC80; actives deviate in either direction. Q01959. B-score at 10 µM. AID 449768;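 active = Z score or B-score, a plate-position-corrected score, falls beyond the plate's 99.7% confidence bounds, in either direction; inactive = both scores lie inside the 99.7% bounds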
CYP2C19 act: increases human CYP2C19 enzyme activity; P33261; recombinant CYP2C19, luciferin-H EGE luminescence; hits give high values; 0 = fully inhibited enzyme, 1 = untreated enzyme; activation factor at 5 µM; 96,000 tested, under 10 active; AID 1025;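 active = activation factor of at least 2 at 5 µM in the primary screen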
CYP2C9 activ: CYP2C9 (human) activation | recombinant CYP2C9, luciferin-H conversion, luminescence; hits give high values; factor 1 = untreated enzyme, 0 = blocked | activation factor at 5 µM | hit rate 1.4% among 96,000;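 active = activation factor of 2 or more for CYP2C9 at a 5 µM dose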
Numbers stand for hits; i = inactive; nt = no result given.

SMILES	D1 allo mod	CYP2C9 inh	CYP2C19 inh	hDAT+cocaine	CYP2C19 act	CYP2C9 activ
CCOC(=O)CCCCC(=O)NC(CO)C(=O)NC (stereo not drawn)	nt	i	i	i	i	i
CC(=O)c1c(C)[nH]c(C(=O)NCCN2CCC(C)CC2)c1C	i	i	i	i	i	i
COc1ccccc1OCC(=O)Nc1oc(-c2ccccc2)c(-c2ccccc2)c1C#N	i	85	i	i	i	i
Cc1cc(NC(=O)COC(=O)COc2ccc3c(c2)CCC3)no1	i	i	i	i	i	i
CC1(C)CC(=O)C2=C(C1)N(c1ccc(F)cc1)C(=O)C2(O)C(F)(F)F (stereo not drawn)	nt	i	50	nt	i	i
COc1ccc(Br)cc1C1N2CC3(C)CN1CC(C)(C2)C3=O (stereo not drawn)	i	i	77	i	i	i
O=C1C2CCCN2C(c2ccc(F)cc2)N1c1cccc(Cl)c1 (stereo not drawn)	i	i	i	i	i	i
CC(c1nnc(SCC(=O)NC(=O)NCc2ccco2)n1-c1ccc(Cl)cc1)N(C)C (stereo not drawn)	i	i	i	i	i	i
O=C(CCN1CCN(CC(=O)Nc2ccccc2Cl)CC1)Nc1ccccc1F	i	i	77	i	i	i
O=C(NCCc1ccncc1)Nc1ccc(Cl)cc1	i	95.5	97.0	i	i	i
O=C(CN1CCC(NC(=O)c2ccco2)CC1)Nc1cccc2ccccc12	nt	nt	nt	i	nt	nt
O=C(CCn1c(=O)c2ccccc2n(Cc2ccccc2)c1=O)NCc1ccc2c(c1)OCO2	nt	i	52	nt	i	i
CCN(CC)c1ccc(CN(C(=O)c2ccco2)C2CCS(=O)(=O)C2)cc1 (stereo not drawn)	i	58	57	nt	i	i
Cc1cc(NC(=O)COC(=O)CCC(=O)c2ccc(F)cc2)no1	i	i	i	i	i	i
Cn1c(-c2c(N)n(CCCc3ccccc3)c3nc4ccccc4nc23)nc2ccccc21	nt	i	i	i	i	i
COCCNC(=O)CCSCc1ccccc1F	i	i	i	i	i	i
CC1(Cc2ccc3c(c2)OCO3)NC(=O)NC1=O (stereo not drawn)	i	i	i	i	i	i
CCc1nc(SCC(=O)NCC2CCCO2)c2oc3ccccc3c2n1 (stereo not drawn)	i	i	77	i	i	i
Cc1ccc(C(=O)c2cn[nH]c2-c2ccccc2O)cc1	nt	i	89	i	i	i
CCCCS(=O)(=O)Nc1ccc(Cc2ccncc2)cc1	i	100.0	100.0	i	i	i
COCCn1c(NCc2ccc(C)cc2)nc2c1c(=O)[nH]c(=O)n2C	-3.34	nt	nt	i	nt	nt
Nc1nc(CSc2nnnn2-c2ccccc2)nc(N2CCCc3ccccc32)n1	i	nt	nt	i	nt	nt
O=c1cc(CSc2nnc(-c3ccco3)o2)c2ccccc2[nH]1	i	i	i	i	i	i
Cc1ccsc1C1C=C(c2cccc(Br)c2)Nc2ncnn21 (stereo not drawn)	i	62	62	i	i	i
COc1cc(/C=C2\S/C(=N/S(=O)(=O)c3ccccc3)NC2=O)c([N+](=O)[O-])cc1OC	nt	nt	nt	i	nt	nt
SMILES	D1 allo mod	CYP2C9 inh	CYP2C19 inh	hDAT+cocaine	CYP2C19 act	CYP2C9 activ
O=C1C2C3C=CC(C3)C2C(=O)N1/N=C/c1cn(Cc2ccccc2)c2ccccc12 (stereo not drawn)	nt	nt	nt	i	nt	nt
CC(NC(=O)COc1ccc(Oc2ccccc2)cc1)C(=O)O (stereo not drawn)	nt	i	i	i	i	i
CCc1ccc(-c2nc(CN3CCCC(C(=O)NCCc4ccc(OC)c(OC)c4)C3)c(C)o2)cc1 (stereo not drawn)	i	54	i	i	i	i
CCn1c(SCC(=O)N2CCCc3ccccc32)nnc1-c1ccco1	i	i	71	i	i	i
COC(=O)Cc1[nH]nc2c1C(c1cccc(OC)c1OC)C(C#N)=C(N)O2 (stereo not drawn)	i	i	i	i	i	i
C=CCNC(=O)C1CCN(S(=O)(=O)CC)CC1	i	i	i	i	i	i
CCS(=O)(=O)Nc1ccc2c(c1)N(C(C)=O)c1ccccc1CC2	i	70	i	i	i	i
COc1ccc(N(CC(=O)Nc2ccc(S(=O)(=O)N3CCCC3)cc2)S(C)(=O)=O)cc1OC	i	nt	nt	i	nt	nt
Cc1cc(Cl)c(S(=O)(=O)N2CCCC2)cc1OCC(=O)NC1CCCCC1	nt	77	95	i	i	i
COc1cc(S(=O)(=O)N2CCN(C)CC2)c(OC)cc1Cl	nt	i	i	i	i	i

Source: PubChem (several laboratories)
